These results are taken from PubChem BioAssay (NCI).

Test systems include SK-MEL-2 melanoma; EKVX NSCLC; SN12C renal; UO-31 renal; TK-10 renal; CAKI-1 renal; A498 renal; CCRF-CEM leukemia; MOLT-4 leukemia.
Common to all, as to experiment: NCI-60 one-dose screen, 48 h (100 = growth as untreated, 0 = no growth, -100 = all killed)
Settings in all cases: 10 µM unless noted

Structures are written as SMILES. About 83,000 compounds went through this panel and 20% of them were active in at least one assay; those are over-represented in the sample as a whole.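 The test compound was applied at a single concentration to cells in 96-well plates for 48 hours, and percent growth was recorded.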 Unmarked numbers belong to inactive results. Active and inactive are the calls of the source. The calls were made as follows: active = growth percent below 10; inactive = the rest.

On to `COc1ccc(CCN2C(=O)/C(=C/c3ccc(C4Oc5ccccc5C5CC(c6ccccc6)=NN54)cc3)SC2=S)cc1` (centres undefined), for which the growth was 103% in the experiment on SK-MEL-2 melanoma; 97.4% in the experiment with EKVX NSCLC; 101% with SN12C renal; 80.7% in the experiment with UO-31 renal; 104% in the experiment on TK-10 renal; 89.8% in the experiment with CAKI-1 renal. Further, the growth is 115% with A498 renal, 36.6% with CCRF-CEM leukemia and 100% with MOLT-4 leukemia.

On to `CC[N+]1(CC)CC[N+]2(CCCC(C)CC2)CC1` (centres undefined), for which the growth is 110% in the experiment with SK-MEL-2 melanoma; 100% in the experiment with EKVX NSCLC; 96.4% with SN12C renal; 94.7% in the experiment on UO-31 renal; 104% in the experiment on TK-10 renal; 101% with CAKI-1 renal. Further, the growth with A498 renal is 95.8%; in the experiment on CCRF-CEM leukemia, 107%; with MOLT-4 leukemia it was 105%.

With `O=C1c2ccccc2C(=O)c2c1c(C(=O)NCc1ccccc1)c1ccccn21`, the growth is 87.8% with SK-MEL-2 melanoma; 105% in the experiment on EKVX NSCLC; 107% in the experiment on SN12C renal; 89.8% in the experiment with UO-31 renal; 97.2% in the experiment on TK-10 renal; 91.7% in the experiment on CAKI-1 renal. Besides, the figures for the growth in the experiment with A498 renal, with CCRF-CEM leukemia and in the experiment with MOLT-4 leukemia were 95.6%, 90.2% and 96.3%, respectively.

Regarding `FC(F)(F)c1ccc(Cn2cc(CSc3nc4ccccc4s3)nn2)cc1`, the growth with SK-MEL-2 melanoma was 95.6%; with EKVX NSCLC, 99.5%; in the experiment with SN12C renal it was 99.9%; in the experiment on UO-31 renal, 78.7%; in the experiment with TK-10 renal, 97.6%; with CAKI-1 renal it was 84.3%. Also, the values for the growth with A498 renal, with CCRF-CEM leukemia and in the experiment on MOLT-4 leukemia were 86%, 91% and 98.1%, respectively.

As for `COc1ccc2[nH]cc(-c3nc(-c4c[nH]c5c(Cl)nccc45)cs3)c2c1`, the growth in the experiment on SK-MEL-2 melanoma is 59.3%; in the experiment with EKVX NSCLC, 62.8%; in the experiment with SN12C renal, 56.5%; with UO-31 renal, 32.4%; in the experiment on TK-10 renal, 49.6%; in the experiment with CAKI-1 renal, 61.6%. For the same compound, the growth with A498 renal is -15.3% (active); with CCRF-CEM leukemia it was 24.7%; in the experiment with MOLT-4 leukemia it was 41.1%.

For the compound `COc1ccc(/C=C2\COc3ccc(O)cc3C2=O)cc1`, the growth in the experiment with SK-MEL-2 melanoma is 109%; in the experiment with EKVX NSCLC it was 105%; in the experiment on SN12C renal it was 92.5%; in the experiment with UO-31 renal it was 72.7%; in the experiment on TK-10 renal it was 104%; with CAKI-1 renal, 89.4%. Besides, the growth is 110% with A498 renal, 3.13% (active) with CCRF-CEM leukemia and 74.5% in the experiment on MOLT-4 leukemia.

Regarding `COc1cc(-c2nc3sccn3c2-c2ccnc(NCCNS(=O)(=O)c3ccc(Cl)cc3)n2)ccc1F`, the growth in the experiment on SK-MEL-2 melanoma is 12.6%; in the experiment with EKVX NSCLC, 48.8%; with SN12C renal, 37.4%; in the experiment with UO-31 renal, 6.85% (active); in the experiment with TK-10 renal, 55.1%; in the experiment on CAKI-1 renal it was 19.6%. Besides, the growth is 52.8% in the experiment on A498 renal, 6.78% (active) in the experiment on CCRF-CEM leukemia and -3.87% (active) in the experiment with MOLT-4 leukemia.

As to `C=CN(C(=O)N1CCN(c2cc3c(cc2F)c(=O)c(C(=O)O)cn3C2CC2)CC1)c1nc(-c2ccc(OC)cc2)cs1`, the growth in the experiment with SK-MEL-2 melanoma was 18.4%; in the experiment on EKVX NSCLC, 23.7%; in the experiment with SN12C renal, 11.3%; with UO-31 renal it was 15.5%; with TK-10 renal it was 42.8%; in the experiment on CAKI-1 renal it was 17.3%. Further, the growth in the experiment on A498 renal is 8.44% (active); with CCRF-CEM leukemia, 8.17% (active); in the experiment with MOLT-4 leukemia it was 18%.

Turning to `Cn1ccc(=O)nc1`, the growth is 12.7% in the experiment on SK-MEL-2 melanoma; 130% in the experiment on EKVX NSCLC; 81.5% in the experiment with SN12C renal; 73.4% in the experiment with UO-31 renal; 94.9% in the experiment with TK-10 renal; 73.4% in the experiment with CAKI-1 renal. Also, the growth in the experiment on A498 renal was 98.1%; with CCRF-CEM leukemia it was 86.7%; with MOLT-4 leukemia, 74.6%.

Regarding `COc1ccc2cc(-c3ccnc4c(N=Nc5ccc(Cl)cc5)c(N)nn34)ccc2c1`, the growth was 118% with SK-MEL-2 melanoma; 114% in the experiment with EKVX NSCLC; 100% with SN12C renal; 77.7% in the experiment on UO-31 renal; 102% in the experiment on TK-10 renal; 92.2% in the experiment on CAKI-1 renal. The figures for the growth in the experiment on A498 renal, in the experiment with CCRF-CEM leukemia and with MOLT-4 leukemia were 97.2%, 91.6% and 100%, respectively.

For `C=C1C(=O)O[C@H]2[C@H]1CC/C(COC(=O)/C=C\C(=O)NCc1ccc(Cn3c(=O)sn(CCCCC)c3=O)cc1)=C\CC[C@@]1(C)O[C@@H]21`, the growth was 87.6% in the experiment with SK-MEL-2 melanoma; 98% in the experiment with EKVX NSCLC; 71% in the experiment on SN12C renal; 60.7% in the experiment with UO-31 renal; 57.4% in the experiment on TK-10 renal; 66.6% with CAKI-1 renal. Further, the growth with A498 renal is 100%; with CCRF-CEM leukemia it was 4.56% (active); with MOLT-4 leukemia it was 18%.
